Measurements reported in PMC7819943, “Rice protein-binding microarrays: a tool to detect cis-acting elements near promoter regions in rice”.
The full ranking holds about 35,000 sequences; the median of “fluorescence intensity (a.u.)” is about 10,000, and the highest 2% start at about 52,000. The full list was thinned out, with the highest values kept by preference.

target: T1, OsWOX13 (Oryza sativa, UniProt Q5QMM3 1-267); assay: protein-binding microarray (RPBM); PBS, 2% BSA, 51.3 ng/ul salmon testes DNA, 50 uM zinc acetate, 200 nM TF, 25 C, 1 h; high values mean tight binding; conditions: protein: recombinant; tags: N-terminal polyhistidine and DsRed monomer fusion (pET32a); label: CyDye5-dUTP incorporated in the synthesized complementary strand; 3' TTTTT single-stranded linker to array surface; dsDNA, one strand shown
T1 sequence: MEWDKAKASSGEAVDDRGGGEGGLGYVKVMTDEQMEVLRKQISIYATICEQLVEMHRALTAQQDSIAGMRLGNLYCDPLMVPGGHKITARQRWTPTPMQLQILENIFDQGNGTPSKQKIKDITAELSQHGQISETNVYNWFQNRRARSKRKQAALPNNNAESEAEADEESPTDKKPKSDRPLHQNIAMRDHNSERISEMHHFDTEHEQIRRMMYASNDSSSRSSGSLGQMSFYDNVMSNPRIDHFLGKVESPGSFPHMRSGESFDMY
Summary of the method: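 Polyhistidine-tagged DsRed fusions of transcription factors, joined at the N-terminus, were expressed in E. coli BL21-CodonPlus and isolated on Ni–NTA. They were incubated at 200 nM for 1 h at 25 °C on a custom Agilent array, double-stranded and BSA-blocked, in PBS with 2% BSA, salmon testes DNA and 50 µM zinc acetate. The binding signal is per-feature fluorescence intensity (arbitrary units) read on an Axon 4000B scanner after washing.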

Question: With “TAATATTTAAATTAAACCTATAATCAAGCAGATGATTTATCGGAGTCACCTAGTGCAG” as the sequence, how does the binding signal read?
Answer: The binding signal was 8840 fluorescence intensity (a.u.).

Question: How did the binding signal turn out when “CAGCTGTTCTAATGATTTGAGATATATCAAACTTGTCAAACGGAGTCACCTAGTGCAG” was run?
Answer: The binding signal was 3250 fluorescence intensity (a.u.).

Question: How did the binding signal turn out when “CATCATCTCTAATTTTAATCAAAATATAAACTTTGCAGTGCGGAGTCACCTAGTGCAG” was run?
Answer: Its binding signal is 9140 fluorescence intensity (a.u.).

Question: How did the binding signal turn out when “AGGAATCGGAATTGATTTCATGCACTGATCGATCCATCCACGGAGTCACCTAGTGCAG” was run?
Answer: Its binding signal is 7970 fluorescence intensity (a.u.).

Question: How did the binding signal turn out when “GTGAATTTGATAGGGCGATAAGGATAATAAACAAGAACATCGGAGTCACCTAGTGCAG” was run?
Answer: The binding signal was 3540 fluorescence intensity (a.u.).

Question: With “GCCATATGATTATTTAATCTGATCCGGAGGATTAAACAAGCGGAGTCACCTAGTGCAG” as the sequence, how does the binding signal read?
Answer: Its binding signal is 14100 fluorescence intensity (a.u.).

Question: With “ATATCAATCCGATGATATTAATTTTAGCAAATAAAATTTACGGAGTCACCTAGTGCAG” as the sequence, how does the binding signal read?
Answer: The binding signal was 5130 fluorescence intensity (a.u.).

Question: “ACTAGACAATTTGAATTTACAACTATATATACTCCCAATCCGGAGTCACCTAGTGCAG” was tested. Which binding signal did it give?
Answer: The binding signal was 3250 fluorescence intensity (a.u.).

Question: For “CCGTGCTGCATGATTGACCAAACAGACCATGTTGGTTTTGCGGAGTCACCTAGTGCAG”, which binding signal is on record?
Answer: Its binding signal is 29000 fluorescence intensity (a.u.).

Question: With “CCAATTGGAATGCATTGTCTATTTGTTGTCTAGATCTCTCCGGAGTCACCTAGTGCAG” as the sequence, how does the binding signal read?
Answer: Its binding signal is 3760 fluorescence intensity (a.u.).

Question: Which binding signal does the source give for “AGTAATTTAAACACGAAAACATTTCTTATTGACAAGAATACGGAGTCACCTAGTGCAG” here?
Answer: Its binding signal is 4230 fluorescence intensity (a.u.).

Question: “CTGATTGAAATTGAAAGTTTGATTGAAATTGAAACGATGCCGGAGTCACCTAGTGCAG” was tested. Which binding signal did it give?
Answer: The binding signal was 65300 fluorescence intensity (a.u.).

Question: Which binding signal does the source give for “AGTGATAAATTTGAGTGATTACTATATGACACCGTTGTGTCGGAGTCACCTAGTGCAG” here?
Answer: The binding signal was 55700 fluorescence intensity (a.u.).

Question: “ATTAAATTTGAAAATTTATTAAATTGTGCTGATAAGTCAACGGAGTCACCTAGTGCAG” was tested. Which binding signal did it give?
Answer: Its binding signal is 14500 fluorescence intensity (a.u.).

Question: With “AGCTCTATAATTTTACAATTTAAAATTATATTATATAAAGCGGAGTCACCTAGTGCAG” as the sequence, how does the binding signal read?
Answer: The binding signal was 20400 fluorescence intensity (a.u.).

Question: For “AAATCAATCTGATGGGCCGAATTGGAGGCCCATATCCGTGCGGAGTCACCTAGTGCAG”, which binding signal is on record?
Answer: The binding signal was 8660 fluorescence intensity (a.u.).

Question: For “TCAATTGATTATTACTGCCGCTTACTGTCTCCTCTACTGCCGGAGTCACCTAGTGCAG”, which binding signal is on record?
Answer: Its binding signal is 53300 fluorescence intensity (a.u.).

Question: Which binding signal does the source give for “ACAAAATAAAATGATGGGCATTTTCTTCAGTTACAATTTCCGGAGTCACCTAGTGCAG” here?
Answer: Its binding signal is 3910 fluorescence intensity (a.u.).

Question: “TTCTCTAATTGGTAATTCATGATTAATCACTCCTACTTTACGGAGTCACCTAGTGCAG” was tested. Which binding signal did it give?
Answer: The binding signal was 48000 fluorescence intensity (a.u.).

Question: Which binding signal does the source give for “AGGCCCAATTACTGATCGAAATTTCGATGATTTCGATCGACGGAGTCACCTAGTGCAG” here?
Answer: The binding signal was 18500 fluorescence intensity (a.u.).

Question: How did the binding signal turn out when “ACAAGTTGATGGGGACACTTTTCTTATGTAGTATATAATTCGGAGTCACCTAGTGCAG” was run?
Answer: Its binding signal is 3270 fluorescence intensity (a.u.).

Question: For “TTTAATTAATTTGTTAAATTTTCTGATCGGAATGAGCGGTCGGAGTCACCTAGTGCAG”, which binding signal is on record?
Answer: The binding signal was 63700 fluorescence intensity (a.u.).

Question: Which binding signal does the source give for “ACAATTGATAGATTTGTCTGTTGCTTTGCTTTGATTCCTCCGGAGTCACCTAGTGCAG” here?
Answer: Its binding signal is 43800 fluorescence intensity (a.u.).

Question: For “GATTAGGTTAATTGAGATCTGCCTTGCTCTGCTCTGCTCGCGGAGTCACCTAGTGCAG”, which binding signal is on record?
Answer: Its binding signal is 21500 fluorescence intensity (a.u.).

Question: How did the binding signal turn out when “CTTGAGATGATTAGACTCCTAATGTAGCTCATGATTATATCGGAGTCACCTAGTGCAG” was run?
Answer: The binding signal was 14400 fluorescence intensity (a.u.).

Question: “CAGAATGATTGTGCTTAATTGTAAAATTGATTTTAGGATTCGGAGTCACCTAGTGCAG” was tested. Which binding signal did it give?
Answer: Its binding signal is 61100 fluorescence intensity (a.u.).

Question: With “CGGGCTTCTTGATTTGCGGATTGTTGTTGTGGATCGCCAGCGGAGTCACCTAGTGCAG” as the sequence, how does the binding signal read?
Answer: Its binding signal is 5040 fluorescence intensity (a.u.).

Question: With “CCGGATTGCTGGATCATTTTCTTCTCGGCCCATTGGACTCCGGAGTCACCTAGTGCAG” as the sequence, how does the binding signal read?
Answer: The binding signal was 3410 fluorescence intensity (a.u.).

Question: With “ATTAATTAATTAGTGATCATACATAATTGAGGTGATTTATCGGAGTCACCTAGTGCAG” as the sequence, how does the binding signal read?
Answer: Its binding signal is 65000 fluorescence intensity (a.u.).

Question: How did the binding signal turn out when “TTAAATGATAGAAATACAATTATTACGGAATAGAATGTAGCGGAGTCACCTAGTGCAG” was run?
Answer: Its binding signal is 29100 fluorescence intensity (a.u.).

Question: “TTGTAATTACATAAATTATACGAATTGTAAAGATTTGGCACGGAGTCACCTAGTGCAG” was tested. Which binding signal did it give?
Answer: Its binding signal is 54600 fluorescence intensity (a.u.).

Question: Which binding signal does the source give for “ATATTATTTATAAATTGTGTGTGCAACTGACTTGTGGGCCCGGAGTCACCTAGTGCAG” here?
Answer: Its binding signal is 3490 fluorescence intensity (a.u.).

Question: Which binding signal does the source give for “ATTAACCATAACCTAATTTGGATAAGCCGACATGGATCGGCGGAGTCACCTAGTGCAG” here?
Answer: The binding signal was 8230 fluorescence intensity (a.u.).

Question: With “TCATTAATGATCTAATCACCAACTAAACTCCCTATCAATTCGGAGTCACCTAGTGCAG” as the sequence, how does the binding signal read?
Answer: The binding signal was 18200 fluorescence intensity (a.u.).

Question: Which binding signal does the source give for “ACATATGTGATTAGTATCAGTTCATCAGTAGTCTTCCAATCGGAGTCACCTAGTGCAG” here?
Answer: The binding signal was 18500 fluorescence intensity (a.u.).

Question: “TGTTGATTGTTGTGTTTAATTGGAGATTGACTATTGAATCCGGAGTCACCTAGTGCAG” was tested. Which binding signal did it give?
Answer: The binding signal was 60200 fluorescence intensity (a.u.).

Question: “AGGATCAAAATTGCATGATTTTGTATAGTTTAGGGATGAACGGAGTCACCTAGTGCAG” was tested. Which binding signal did it give?
Answer: Its binding signal is 3210 fluorescence intensity (a.u.).

Question: With “CCTGATTGGTTGTATTGCTTGAAGTAGACTATTGAGATTGCGGAGTCACCTAGTGCAG” as the sequence, how does the binding signal read?
Answer: Its binding signal is 60200 fluorescence intensity (a.u.).

Question: Which binding signal does the source give for “TTATGTAATTATTATTTATTTTATTGTGACTTAATTTATCCGGAGTCACCTAGTGCAG” here?
Answer: The binding signal was 15500 fluorescence intensity (a.u.).

Question: How did the binding signal turn out when “CTTTTAAATGTAGTATAATTATATTATAACTAATAACTAGCGGAGTCACCTAGTGCAG” was run?
Answer: Its binding signal is 18300 fluorescence intensity (a.u.).

Question: How did the binding signal turn out when “ATATGATTAAACTCAAGTATAGTTGAGGGACGTAAATTGGCGGAGTCACCTAGTGCAG” was run?
Answer: Its binding signal is 19700 fluorescence intensity (a.u.).

Question: How did the binding signal turn out when “GGAAGAATTGATTGATTAAAGATATATATCGAATATCTGCCGGAGTCACCTAGTGCAG” was run?
Answer: Its binding signal is 40400 fluorescence intensity (a.u.).

Question: Which binding signal does the source give for “AATGTGAGCATGTGATTTAAATTTGAGAAAATTCAACTTGCGGAGTCACCTAGTGCAG” here?
Answer: The binding signal was 3660 fluorescence intensity (a.u.).
